Laboratory results from PubChem BioAssay AID686952 (The Scripps Research Institute Molecular Screening Center, 2013).
Hit rate of the full screen: of about 3,200 compounds, about 2,600 (81%) were called active.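 Rule for the calls: active = activation above the all-compound mean plus 3 SD, ignoring values outside control-based bounds (cut at about 4.8% in these data); inactive = the rest.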 So high a share suggests a set chosen from earlier hits. Not all results are given here.

Experiment: apparent activators from fluorescence artefacts, no enzyme – biochemical, fluorescence intensity, high throughput, artefact control for kallikrein-7 zymogen activator project (AID 686952);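 note: value is the 4 h activation minus the activation read at time zero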
Settings: EDANS-DABCYL substrate fluorescence interference, 4 h, at 7 µM, hits give high values

With `CCOC(=O)c1c(N)n(CCN2CCOCC2)c2nc3ccccc3nc12` as the compound, how does the activation read?
Its activation is 31.4% (active).

With `COc1cccc(-c2nc3ccc(N4CCN(C)CC4)cc3[nH]2)c1` as the compound, how does the activation read?
The activation was 65.7% (active).

With `Cc1nc2ccc(N3CCN(C)CC3)cc2nc1C` as the compound, how does the activation read?
Its activation is 13.9% (active).

Which activation does the source give for `CCOc1ccc(-c2cc(C)[n+](CCN(CC)CC)c(-c3ccc(OCC)cc3)c2)cc1` here?
Its activation is 37.3% (active).
